Results filed as inconclusive are left out. Active and inactive are the calls of the source. Rule for the calls, unless noted: active = hit-call score of the fitted dose curve at least 0.9, where 1 is the maximum; inactive = score below 0.9.
What was measured:
[1] = biological target: Glucocorticoid receptor (Homo sapiens) (UniProt P04150); assay: ATG_GR_TRANS: Attagene TRANS-FACTORIAL HepG2 Assay for human Glucocorticoid Receptor (GR) (AID 2282978; active = hit-call score of the fitted dose curve at least 0.9, where 1 is the maximum;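 note: activators score as hits since higher reporter transcript over DMSO is fitted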); conditions: HepG2 Attagene TRANS GR reporter, mRNA transcription
Chain of Glucocorticoid receptor (Homo sapiens) (P04150 whole entry, looked up): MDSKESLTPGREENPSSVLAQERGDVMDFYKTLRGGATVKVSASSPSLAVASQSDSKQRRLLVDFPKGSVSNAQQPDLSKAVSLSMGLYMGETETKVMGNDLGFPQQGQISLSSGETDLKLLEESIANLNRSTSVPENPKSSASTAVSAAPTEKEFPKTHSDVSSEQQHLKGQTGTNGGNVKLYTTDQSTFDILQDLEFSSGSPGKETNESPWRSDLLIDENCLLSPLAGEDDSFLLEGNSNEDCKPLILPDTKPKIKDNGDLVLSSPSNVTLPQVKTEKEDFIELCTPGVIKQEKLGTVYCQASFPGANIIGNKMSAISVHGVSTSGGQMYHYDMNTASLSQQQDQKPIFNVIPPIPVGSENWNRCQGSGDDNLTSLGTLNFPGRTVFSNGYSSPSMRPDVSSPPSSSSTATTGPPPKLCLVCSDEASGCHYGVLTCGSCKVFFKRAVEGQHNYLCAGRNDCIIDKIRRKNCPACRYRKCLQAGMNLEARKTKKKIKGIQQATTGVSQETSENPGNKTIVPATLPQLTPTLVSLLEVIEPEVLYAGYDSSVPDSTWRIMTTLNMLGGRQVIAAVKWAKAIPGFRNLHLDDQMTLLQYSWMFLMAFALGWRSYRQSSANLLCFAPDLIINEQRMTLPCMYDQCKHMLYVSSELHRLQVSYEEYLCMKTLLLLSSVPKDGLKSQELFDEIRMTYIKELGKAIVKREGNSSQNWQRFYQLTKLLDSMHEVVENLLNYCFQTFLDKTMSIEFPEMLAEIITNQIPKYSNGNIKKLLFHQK
Summary of the method: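 After 24 h incubation with test chemical, transfected HepG2 cells were lysed for RNA; reporter cDNA was amplified, FAM-labelled, HpaI-digested and sized on a capillary analyser. Signal gain relative to DMSO was scored.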

[2] = biological target: Oxysterols receptor LXR-alpha (Homo sapiens) (UniProt Q13133); assay: ATG_LXRa_TRANS: Attagene TRANS-FACTORIAL HepG2 Assay for human Liver X Receptor alpha (LXRa) (AID 2282980; active = hit-call score of the fitted dose curve at least 0.9, where 1 is the maximum); conditions: HepG2 Attagene TRANS reporter, LXRa transactivation
Chain of Oxysterols receptor LXR-alpha (Homo sapiens) (Q13133 whole entry, looked up, the tested form may be a part): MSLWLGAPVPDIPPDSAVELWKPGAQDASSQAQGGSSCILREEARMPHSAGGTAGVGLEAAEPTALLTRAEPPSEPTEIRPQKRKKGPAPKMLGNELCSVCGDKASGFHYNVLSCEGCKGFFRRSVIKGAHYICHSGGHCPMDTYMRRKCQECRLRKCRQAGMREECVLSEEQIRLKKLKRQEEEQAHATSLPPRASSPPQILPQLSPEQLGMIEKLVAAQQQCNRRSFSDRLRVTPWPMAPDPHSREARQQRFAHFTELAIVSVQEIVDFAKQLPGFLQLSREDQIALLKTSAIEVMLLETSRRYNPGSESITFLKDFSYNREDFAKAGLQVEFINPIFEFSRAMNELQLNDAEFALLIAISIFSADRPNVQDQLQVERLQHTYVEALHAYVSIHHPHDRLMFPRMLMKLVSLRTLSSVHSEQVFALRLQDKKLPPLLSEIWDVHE
Summary of the method: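 In this multiplexed TRANS system, compounds act on HepG2 cells carrying GAL4-UAS reporter units and a receptor-GAL4 fusion for 24 h. Induced reporter RNA is amplified, fluorescently labelled and sized by capillary electrophoresis, with DMSO as baseline.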

[3] = biological target: Oxysterols receptor LXR-beta (Homo sapiens) (UniProt P55055); assay: ATG_LXRb_TRANS: Attagene TRANS-FACTORIAL HepG2 Assay for human Liver X Receptor beta (LXRb) (AID 2282981; active = hit-call score of the fitted dose curve at least 0.9, where 1 is the maximum); conditions: HepG2 Attagene TRANS GAL4-LXRb reporter, mRNA
Chain of Oxysterols receptor LXR-beta (Homo sapiens) (P55055 whole entry, looked up, the tested form may be a part): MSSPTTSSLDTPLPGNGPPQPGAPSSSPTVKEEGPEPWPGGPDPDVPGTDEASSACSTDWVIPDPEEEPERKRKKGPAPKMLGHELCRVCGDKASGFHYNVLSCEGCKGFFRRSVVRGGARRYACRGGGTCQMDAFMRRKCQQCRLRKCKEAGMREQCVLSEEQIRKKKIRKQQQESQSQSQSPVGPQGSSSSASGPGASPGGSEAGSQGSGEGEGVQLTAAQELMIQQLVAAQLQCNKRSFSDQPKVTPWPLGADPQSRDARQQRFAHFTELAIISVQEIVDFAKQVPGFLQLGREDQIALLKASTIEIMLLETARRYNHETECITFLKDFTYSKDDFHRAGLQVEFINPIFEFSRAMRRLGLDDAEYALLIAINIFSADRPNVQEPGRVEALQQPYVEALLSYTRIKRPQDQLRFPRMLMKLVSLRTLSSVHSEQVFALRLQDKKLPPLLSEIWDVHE
Summary of the method: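 Transient transfection HepG2 (multiplexed RTUs, GAL4-UAS); NR-Gal4 chimera; 24 h exposure; RNA → RT-PCR → 6-FAM primer extension → HpaI → CE; increase vs DMSO.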

[4] = ATG_M_32_TRANS: Attagene TRANS-FACTORIAL HepG2 Assay for M32 Transcription Factor (Internal Marker) (AID 2282984; active = hit-call score of the fitted dose curve at least 0.9, where 1 is the maximum;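 note: transcript level of a background control reporter unit measured by RT-PCR and capillary electrophoresis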); conditions: HepG2 Attagene TRANS M32 internal marker reporter
Summary of the method: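 Measures reporter mRNA induction in human HepG2 liver cells after 24 h chemical treatment. Transcripts from transiently transfected GAL4-UAS reporter units are amplified, fluorescently labelled and sized by capillary electrophoresis; gain of signal relative to DMSO.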

[5] = biological target: Nuclear receptor subfamily 4 group A member 2 (Homo sapiens) (UniProt P43354); assay: ATG_NURR1_TRANS: Attagene TRANS-FACTORIAL HepG2 Assay for human Nuclear Receptor Related Protein 1 (NURR1) (AID 2282985; active = hit-call score of the fitted dose curve at least 0.9, where 1 is the maximum); conditions: HepG2 Attagene TRANS reporter, mRNA readout
Summary of the method: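 Transient transfection of HepG2, human liver cells, with multiple GAL4-UAS reporter transcription units. Cells dosed 24 h, RNA isolated, reverse-transcribed, PCR-amplified, FAM-labelled, HpaI-digested, sized by capillary electrophoresis. DMSO served as negative control.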

[6] = biological target: Transcriptional activator Myb (Homo sapiens) (UniProt P10242); assay: ATG_Myb_CIS: Attagene CIS-FACTORIAL HepG2 Assay for human Myeloblastosis (Myb) Proto-Oncogene Transcription Factor (AID 2282986); conditions: HepG2 Attagene CIS-FACTORIAL Myb reporter transcription; actives raise or lower the signal
Chain of Transcriptional activator Myb (Homo sapiens) (P10242 whole entry, looked up): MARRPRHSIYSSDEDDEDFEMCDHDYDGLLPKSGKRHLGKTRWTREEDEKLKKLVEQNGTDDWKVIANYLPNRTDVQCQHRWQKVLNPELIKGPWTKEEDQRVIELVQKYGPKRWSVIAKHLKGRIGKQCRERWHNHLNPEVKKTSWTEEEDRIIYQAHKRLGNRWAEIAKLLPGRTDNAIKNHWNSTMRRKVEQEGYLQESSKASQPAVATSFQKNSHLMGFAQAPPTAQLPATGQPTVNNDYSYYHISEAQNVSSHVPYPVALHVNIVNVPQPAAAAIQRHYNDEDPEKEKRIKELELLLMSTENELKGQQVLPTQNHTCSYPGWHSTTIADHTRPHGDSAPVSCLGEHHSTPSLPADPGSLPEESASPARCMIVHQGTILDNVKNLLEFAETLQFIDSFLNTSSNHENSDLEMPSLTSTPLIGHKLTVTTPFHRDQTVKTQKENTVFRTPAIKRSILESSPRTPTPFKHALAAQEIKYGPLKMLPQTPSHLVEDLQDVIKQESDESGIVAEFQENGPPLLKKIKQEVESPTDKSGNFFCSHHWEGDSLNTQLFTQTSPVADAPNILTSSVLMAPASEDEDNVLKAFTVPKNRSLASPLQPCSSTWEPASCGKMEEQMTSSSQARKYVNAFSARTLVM
Summary of the method: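 After 24 h of compound dosing, total RNA from transfected HepG2 cells is reverse-transcribed and the reporter sequences amplified, labeled and separated by capillary electrophoresis. Values come from bidirectional fitting against DMSO.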

[7] = biological target: Nuclear respiratory factor 1 (Homo sapiens) (UniProt Q16656); assay: ATG_NRF1_CIS: Attagene CIS-FACTORIAL HepG2 Assay for human Nuclear Respiratory Factor 1 (NRF1) Orphan Gene (AID 2282987); conditions: HepG2 NRF1 cis-element reporter, Attagene multiplex; actives raise or lower the signal
Chain of Nuclear respiratory factor 1 (Homo sapiens) (Q16656 whole entry, looked up): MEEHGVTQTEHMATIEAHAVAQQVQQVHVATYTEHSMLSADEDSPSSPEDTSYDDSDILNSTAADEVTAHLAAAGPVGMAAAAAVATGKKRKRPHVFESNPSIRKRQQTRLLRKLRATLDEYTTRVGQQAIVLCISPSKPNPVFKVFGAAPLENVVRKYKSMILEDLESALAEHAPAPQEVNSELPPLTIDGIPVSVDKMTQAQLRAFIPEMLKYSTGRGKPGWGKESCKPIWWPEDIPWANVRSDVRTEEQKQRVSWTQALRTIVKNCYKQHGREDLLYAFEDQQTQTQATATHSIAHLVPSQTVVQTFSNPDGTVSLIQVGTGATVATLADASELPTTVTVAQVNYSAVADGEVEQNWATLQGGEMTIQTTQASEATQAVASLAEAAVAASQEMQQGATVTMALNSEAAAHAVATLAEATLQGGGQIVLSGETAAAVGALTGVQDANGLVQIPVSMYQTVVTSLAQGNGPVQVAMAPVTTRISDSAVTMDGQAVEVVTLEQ
Summary of the method: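 Measured: fluorescent reporter-specific RT-PCR products from transfected HepG2 cells, separated by capillary electrophoresis. Exposure lasted 24 h. Analysis used bidirectional curve fitting with DMSO as negative control.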

[8] = ATG_NFI_CIS: Attagene CIS-FACTORIAL HepG2 Assay for human Nuclear Factor I (NFI) (AID 2282989); conditions: HepG2 cis-regulatory reporter, NFI response element transcription; actives raise or lower the signal
Summary of the method: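 Reporter transcription driven by endogenous transcription factors in HepG2 cells; 24 h treatment. Quantitation by labelled RT-PCR fragments on capillary electrophoresis, gain- or loss-of-signal relative to DMSO.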

[9] = biological target: Myc proto-oncogene protein (Homo sapiens) (UniProt P01106); assay: ATG_Myc_CIS: Attagene CIS-FACTORIAL HepG2 Assay for human Myelocytomatosis (Myc) Proto-Oncogene Transcription Factor (AID 2282990); conditions: HepG2, Attagene cis-reporter transcription factor activity; actives raise or lower the signal
Chain of Myc proto-oncogene protein (Homo sapiens) (P01106 whole entry, looked up, the tested form may be a part): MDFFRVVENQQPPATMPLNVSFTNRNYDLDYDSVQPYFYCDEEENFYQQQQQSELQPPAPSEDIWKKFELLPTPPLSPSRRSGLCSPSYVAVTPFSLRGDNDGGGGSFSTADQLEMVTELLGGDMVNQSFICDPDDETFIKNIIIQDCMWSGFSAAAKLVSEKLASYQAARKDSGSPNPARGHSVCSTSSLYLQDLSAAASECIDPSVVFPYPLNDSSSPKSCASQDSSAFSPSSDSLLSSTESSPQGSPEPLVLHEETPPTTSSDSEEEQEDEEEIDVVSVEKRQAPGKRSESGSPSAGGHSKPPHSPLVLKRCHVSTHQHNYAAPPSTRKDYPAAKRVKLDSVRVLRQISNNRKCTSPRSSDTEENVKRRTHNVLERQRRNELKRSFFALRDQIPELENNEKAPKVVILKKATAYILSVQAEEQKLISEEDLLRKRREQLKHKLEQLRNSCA
Summary of the method: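 After 24 h chemical treatment of HepG2 cells carrying multiplexed cis-regulated reporter constructs, reporter transcripts quantified by RT-PCR and capillary electrophoresis of fluorescent fragments. Gain or loss fitted against DMSO baseline.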

[10] = ATG_NF_kB_CIS: Attagene CIS-FACTORIAL HepG2 Assay for human Nuclear Factor Kappa B (NF-kB) (AID 2282991); conditions: HepG2 Attagene cis-factorial NF-kB reporter mRNA; actives raise or lower the signal
Summary of the method: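 Fluorescence of labelled RT-PCR products separated by capillary electrophoresis gives reporter mRNA levels from transfected HepG2 cells exposed 24 h; values are fitted in both directions relative to DMSO.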

[11] = ATG_NRF2_ARE_CIS: Attagene CIS-FACTORIAL HepG2 Assay for human Nuclear Factor Erythroid 2 Related Factor 2 (NFR2) response to Antioxidant Response Elements (ARE) (AID 2282992); conditions: HepG2 Attagene ARE/NRF2 reporter, transcription factor activity; actives raise or lower the signal
Summary of the method: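 HepG2 cells transiently transfected with multiplexed cis-element reporter constructs, 24 h after chemical dosing; reporter mRNA quantified by RT-PCR, fluorescent primer extension, HpaI digestion and capillary electrophoresis. Bidirectional fit relative to DMSO.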

[12] = ATG_Oct_MLP_CIS: Attagene CIS-FACTORIAL HepG2 Assay for human Octamer-Binding Transcription Factor (Oct) (AID 2282993); conditions: HepG2 Attagene cis-factorial Oct reporter, mRNA; actives raise or lower the signal
Summary of the method: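 Transfected HepG2 cells, 24 h treatment. Reporter mRNA quantified by RT-PCR–capillary electrophoresis; bidirectional fitting against DMSO.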

[13] = biological target: Cellular tumor antigen p53 (Homo sapiens) (UniProt P04637); assay: ATG_p53_CIS: Attagene CIS-FACTORIAL HepG2 Assay for human p53 Transcription Factor (AID 2282994); conditions: HepG2 p53 cis-element reporter, Attagene mRNA; actives raise or lower the signal
Chain of Cellular tumor antigen p53 (Homo sapiens) (P04637 whole entry, looked up): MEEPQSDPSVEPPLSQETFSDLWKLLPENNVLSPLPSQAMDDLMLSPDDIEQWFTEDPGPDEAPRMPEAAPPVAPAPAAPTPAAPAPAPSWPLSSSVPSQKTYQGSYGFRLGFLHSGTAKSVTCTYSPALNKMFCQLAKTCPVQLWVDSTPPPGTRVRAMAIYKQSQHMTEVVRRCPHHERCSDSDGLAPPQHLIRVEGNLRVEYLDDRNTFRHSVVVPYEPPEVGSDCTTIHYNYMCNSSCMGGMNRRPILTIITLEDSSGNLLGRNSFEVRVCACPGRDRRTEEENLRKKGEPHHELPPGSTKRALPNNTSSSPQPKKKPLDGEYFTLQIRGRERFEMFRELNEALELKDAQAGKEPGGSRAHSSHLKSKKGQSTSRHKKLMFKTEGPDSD
Summary of the method: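 HepG2 cells transiently transfected with cis-regulated multiple reporter transcription units, dosed 24 h. Reporter mRNA measured by RT-PCR, 6-FAM primer extension, HpaI digestion and capillary electrophoresis; bidirectional fit relative to DMSO.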

[14] = biological target: Hepatocyte nuclear factor 4-alpha (Homo sapiens) (UniProt P41235); assay: ATG_HNF4a_TRANS: Attagene TRANS-FACTORIAL HepG2 Assay for human Hepatocyte Nuclear Factor 4 alpha (HNF4a) (AID 2282982; active = hit-call score of the fitted dose curve at least 0.9, where 1 is the maximum); conditions: HepG2 HNF4a transactivation reporter, mRNA readout
Chain of Hepatocyte nuclear factor 4-alpha (Homo sapiens) (P41235 whole entry, looked up, the tested form may be a part): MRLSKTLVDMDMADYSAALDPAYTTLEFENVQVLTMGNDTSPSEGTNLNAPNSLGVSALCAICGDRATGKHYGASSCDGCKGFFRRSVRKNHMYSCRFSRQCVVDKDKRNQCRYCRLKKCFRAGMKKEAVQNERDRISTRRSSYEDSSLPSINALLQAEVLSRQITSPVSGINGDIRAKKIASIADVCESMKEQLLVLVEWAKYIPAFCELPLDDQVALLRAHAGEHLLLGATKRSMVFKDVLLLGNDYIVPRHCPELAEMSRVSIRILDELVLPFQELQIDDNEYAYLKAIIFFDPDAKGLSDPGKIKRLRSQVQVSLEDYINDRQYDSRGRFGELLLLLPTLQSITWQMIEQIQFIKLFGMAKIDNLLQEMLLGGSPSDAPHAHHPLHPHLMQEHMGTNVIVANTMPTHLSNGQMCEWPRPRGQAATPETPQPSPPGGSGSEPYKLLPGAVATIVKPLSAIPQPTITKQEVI
Summary of the method: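 Readout is fluorescent reporter-transcript fragments resolved by capillary electrophoresis after RT-PCR from HepG2 cells dosed for 24 h. Cells carried transfected GAL4-UAS reporter constructs measuring exogenous NR-GAL4 chimera activity; DMSO served as baseline.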

[15] = biological target: Bile acid receptor (Homo sapiens) (UniProt Q96RI1); assay: ATG_FXR_TRANS: Attagene TRANS-FACTORIAL HepG2 Assay for Farnesoid X Receptor (FXR) (AID 2282979; active = hit-call score of the fitted dose curve at least 0.9, where 1 is the maximum;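 note: hits raise reporter mRNA above DMSO so AC50 marks FXR activation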); conditions: HepG2 Attagene TRANS FXR-GAL4 reporter transcription
Chain of Bile acid receptor (Homo sapiens) (Q96RI1 whole entry, looked up, the tested form may be a part): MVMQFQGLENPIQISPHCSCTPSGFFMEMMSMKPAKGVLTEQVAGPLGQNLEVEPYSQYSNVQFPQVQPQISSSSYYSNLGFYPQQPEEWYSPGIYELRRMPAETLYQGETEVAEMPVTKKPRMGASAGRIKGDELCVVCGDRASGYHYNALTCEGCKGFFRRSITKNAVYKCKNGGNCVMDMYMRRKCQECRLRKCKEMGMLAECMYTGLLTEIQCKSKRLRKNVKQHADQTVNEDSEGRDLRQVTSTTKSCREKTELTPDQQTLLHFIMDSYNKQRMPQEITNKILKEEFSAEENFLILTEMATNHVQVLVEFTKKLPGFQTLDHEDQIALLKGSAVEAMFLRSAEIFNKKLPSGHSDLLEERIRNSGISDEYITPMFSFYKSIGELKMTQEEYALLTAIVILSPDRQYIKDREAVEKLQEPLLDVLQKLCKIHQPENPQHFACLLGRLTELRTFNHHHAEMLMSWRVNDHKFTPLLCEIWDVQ
Summary of the method: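 After 24 h chemical treatment of transfected HepG2 cells, GAL4-UAS reporter transcripts driven by an exogenous FXR-GAL4 fusion were measured by RT-PCR and capillary electrophoresis. Increases over DMSO were fitted.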

[16] = BSK_3C_TissueFactor: BioMAP Diversity Plus: 3C Assay for Tissue Factor Biomarker Activity (AID 2282997); conditions: BioMAP 3C HUVEC, tissue factor biomarker readout; actives raise or lower the signal
Summary of the method: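 Endothelial monolayers (human umbilical vein, primary) are dosed, incubated 24 h, and assayed for Tissue Factor by ELISA; DMSO serves as negative control for bidirectional fitting.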

[17] = BSK_3C_uPAR: BioMAP Diversity Plus: 3C Assay for Urokinase-type plasminogen activator receptor (uPAR) Biomarker Activity (AID 2282998); conditions: BioMAP 3C HUVEC, uPAR biomarker ELISA; actives raise or lower the signal
Summary of the method: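 Readout: ELISA for surface uPAR. System: human umbilical vein endothelial primary cells, 24 h after chemical exposure. Analysis: bidirectional fit, DMSO baseline.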

[18] = BSK_3C_VCAM1: BioMAP Diversity Plus: 3C Assay for Vascular cell adhesion molecule 1 (VCAM1) Biomarker Activity (AID 2282999); conditions: BioMAP 3C HUVEC, VCAM1 ELISA, cytokine-stimulated; actives raise or lower the signal
Summary of the method: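 Endothelial cells from human umbilical vein are treated with test chemical. At 24 h, VCAM-1 is measured by ELISA, and responses in either direction are fitted relative to DMSO.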

[19] = ATG_M_06_TRANS: Attagene TRANS-FACTORIAL HepG2 Assay for M06 Transcription Factor (Internal Marker) (AID 2282983; active = hit-call score of the fitted dose curve at least 0.9, where 1 is the maximum); conditions: HepG2 Attagene TRANS M06 internal marker reporter
Summary of the method: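 Internal-marker background readout from a multiplexed TRANS reporter system in HepG2; 24 h dosing; mRNA induction quantified by RT-PCR plus capillary electrophoresis fluorescence; DMSO as negative control and baseline.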

Measured: AC50

CCCCCCCCCCCC(=O)OCC
not listed: [14] | [15] | [16] | [17] | [18] | [19]
inactive: all other assays above

CC(=O)C(C)C
not listed: [4] | [5] | [10] | [15] | [16] | [17] | [18] | [19]
inactive: all other assays above

CCNc1nc(NC(C)(C)C)nc(OC)n1
not listed: [2] | [4] | [5] | [14] | [19]
inactive: all other assays above

CC12CCC(CC1)C(C)(C)O2
not listed: [2] | [3] | [4] | [6] | [10] | [16] | [17] | [18]
inactive: all other assays above

C=C[C@@]1(C)CC(=O)[C@]2(O)[C@@]3(C)[C@@H](O)CCC(C)(C)[C@@H]3[C@H](O)[C@H](OC(C)=O)[C@@]2(C)O1
active: [1] 42.5 µM | [3] 0.973 µM | [11] 2.95 µM | [13] 0.983 µM
not listed: [10] | [15] | [16] | [17] | [18]
inactive: all other assays above

COC(C=C(C)CCC=C(C)C)OC
inactive: [1] | [15] | [5] | [6] | [7] | [8] | [9] | [10] | [13]
active: [11] 59.2 µM

CCCCCCCCCCCCCC(=O)OC(C)C
not listed: [6] | [15] | [16] | [17] | [18]
inactive: all other assays above

O=c1c(O)c(-c2ccc(O)cc2O)oc2cc(O)cc(O)c12
not listed: [10] | [15] | [16] | [17] | [18] | [19]
inactive: all other assays above

CCCCCCCCC(CO)CCCCCC (configuration not stated)
active: [7] 117 µM | [9] 179 µM | [11] 81.3 µM
not listed: [5] | [10] | [13] | [14] | [15]
inactive: all other assays above

Nc1nc(N)nc(-c2ccccc2)n1
not listed: [13] | [15]
inactive: all other assays above

CC(C)(CO)COC(=O)C(C)(C)CO
not listed: [5] | [6] | [12] | [15] | [16] | [17] | [18] | [19]
inactive: all other assays above

Source: PubChem BioAssay (EPA / NIEHS)
